Measured values taken from PubChem BioAssay (NCATS).
Several values for one entry are separate records, joined by “and”; a condition that tells them apart may be missing. Identical values can stand only once. Results filed as inconclusive are left out. Where a call stands in place of a potency, no number is given. Unmarked numbers belong to inactive results. Activity calls are given as the source filed them. Unless noted, the call rests on the fitted dose curve.

Assays:
[1] = target: Bile acid receptor (Homo sapiens) (UniProt Q96RI1); assay: qHTS assay for small molecule antagonists of farnesoid X receptor signaling (AID 588526); further: potency means the concentration at half of the fitted maximal effect
In short: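 Antagonist mode: titrated compounds tested against chenodeoxycholic acid stimulation (normalized to 50 uM CDCA and DMSO) in GeneBLAzer HEK293T cells for 16 h. Beta-lactamase read by CCF4 fluorescence; IC50 from Hill fits.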

[2] = target: Peroxisome proliferator-activated receptor delta (Homo sapiens) (UniProt Q03181); assay: qHTS assay for small molecule antagonists of peroxisome proliferator-activated receptor delta signaling (AID 588535; active means well fitted inhibition curve with a large enough effect in the signal ratio, with a control signal flat, not every such curve was filed as active; the % refers to the signal ratio)
In short: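 Antagonist-mode beta-lactamase reporter (GeneBLAzer PPAR-delta-UAS-bla) in HEK293T cells, 2% charcoal/dextran FBS, 4000 cells/well. Compound titrations, 18 h at 37 C; CCF4 ratio read, IC50 and efficacy from Hill fits.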

[3] = target: Peroxisome proliferator-activated receptor gamma (Homo sapiens) (UniProt P37231); assay: qHTS assay for small molecule antagonists of peroxisome proliferator-activated receptor gamma signaling (AID 588537; active means well fitted inhibition curve with a large enough effect in the signal ratio, with a control signal flat, not every such curve was filed as active; the % refers to the signal ratio; further: potency means the concentration at half of the fitted maximal effect)
In short: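 PPARγ-UAS-bla HEK293 cells (3000/well) in 1% charcoal/dextran-stripped FBS are treated with compound, then stimulated with 50 nM rosiglitazone for 16 h at 37 °C. Read-out is CCF4 β-lactamase fluorescence after 2 h at RT. IC50 comes from Hill fits normalised to rosiglitazone and DMSO.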

[4] = target: Thyroid hormone receptor beta (Homo sapiens) (UniProt P10828); assay: qHTS assay for small molecule antagonists of thyroid hormone receptor beta signaling (AID 588547; active means well fitted inhibition curve with a large enough effect in the signal ratio, with a control signal flat, not every such curve was filed as active; the % refers to the signal ratio;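 further: cells stimulated with 0.4 nM T3 agonist during compound exposure; series mostly up to about 77 µM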); details: TR-UAS-bla HEK293, beta-lactamase ratio, antagonist mode, 18 h
In short: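 TR-UAS-bla GripTite HEK293 cells in 2% charcoal/dextran FBS medium; compounds 0.59 nM to 92 uM with T3 at 0.4nM final, 18 h at 37 C. Beta-lactamase read by CCF4 fluorescence (460/530 nm); Hill fits gave IC50 and efficacy.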

[5] = target: Androgen receptor (Homo sapiens) (UniProt P10275); assay: qHTS assay for small molecule agonists of androgen receptor signaling (AID 588515; active means well fitted curve in the direction sought with a large enough effect in the signal ratio, with a control signal flat; the % refers to the signal ratio); details: AR-UAS-bla HEK293, beta-lactamase ratio, agonist 16 h; activation: active compounds read high
In short: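 EC50 and efficacy came from Hill fits of titrations (up to 92 uM) normalized to 30 nM R1881 as 100% and DMSO as 0%. Compound exposure was 16 h at 37 C on AR-UAS-bla HEK293 cells, with a 405/460/530 nm CCF4 fluorescence read.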

[6] = target: Peroxisome proliferator-activated receptor gamma (Homo sapiens) (UniProt P37231); assay: qHTS assay for small molecule agonists of peroxisome proliferator-activated receptor gamma signaling (AID 588536; active means well fitted curve in the direction sought with a large enough effect in the signal ratio, with a control signal flat, not every such curve was filed as active; the % refers to the signal ratio)
In short: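 HEK293 UAS-bla reporter line, 1% charcoal/dextran FBS; titration, 16 h, 37 C; CCF4 loading 2 h RT; fluorescence 460/530 nm. Normalized to rosiglitazone 2 uM = 100%, DMSO = 0%.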

[7] = qHTS assay for small molecule activators of the nuclear factor-kappa B (NF-kB) signaling pathway (AID 651749; active means well fitted activation curve with a large enough effect in the signal ratio; the % refers to the signal ratio; further: series mostly up to about 77 µM); details: NF-kB-bla ME-180 cells, beta-lactamase FRET ratio, 16 h; activation: active compounds read high
In short: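 NF-kB-bla ME-180 cells carrying a beta-lactamase reporter under an NF-kB response element, 2,000 cells/well, exposed to compound for 16 hr at 37C; FRET-based beta-lactamase fluorescence read-out of pathway activation.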

[8] = target: Androgen receptor (Homo sapiens) (UniProt P10275); assay: qHTS assay for small molecule antagonists of androgen receptor signaling (AID 588516; active means well fitted curve in the direction sought with a large enough effect in the signal ratio, with a control signal flat, not every such curve was filed as active; the % refers to the signal ratio)
In short: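 Antagonist-mode qHTS: inhibition of R1881 (10 nM)-driven beta-lactamase expression in GripTite HEK 293 cells is measured after 16 h; values are Hill-derived IC50s normalized between R1881 and DMSO wells.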

Chain of Peroxisome proliferator-activated receptor delta (Homo sapiens) (Q03181 whole entry, looked up): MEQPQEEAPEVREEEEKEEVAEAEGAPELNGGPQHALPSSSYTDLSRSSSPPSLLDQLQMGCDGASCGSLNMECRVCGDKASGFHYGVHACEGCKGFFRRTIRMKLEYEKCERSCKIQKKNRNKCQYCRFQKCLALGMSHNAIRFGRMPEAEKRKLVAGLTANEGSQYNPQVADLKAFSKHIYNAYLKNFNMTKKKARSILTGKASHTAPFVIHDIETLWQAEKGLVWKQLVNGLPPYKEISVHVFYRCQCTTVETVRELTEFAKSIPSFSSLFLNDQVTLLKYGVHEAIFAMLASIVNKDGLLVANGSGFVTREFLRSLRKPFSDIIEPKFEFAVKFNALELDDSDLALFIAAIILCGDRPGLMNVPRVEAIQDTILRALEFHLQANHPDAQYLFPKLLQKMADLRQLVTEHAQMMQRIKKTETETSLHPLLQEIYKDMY
Chain of Peroxisome proliferator-activated receptor gamma (Homo sapiens) (P37231 whole entry, looked up): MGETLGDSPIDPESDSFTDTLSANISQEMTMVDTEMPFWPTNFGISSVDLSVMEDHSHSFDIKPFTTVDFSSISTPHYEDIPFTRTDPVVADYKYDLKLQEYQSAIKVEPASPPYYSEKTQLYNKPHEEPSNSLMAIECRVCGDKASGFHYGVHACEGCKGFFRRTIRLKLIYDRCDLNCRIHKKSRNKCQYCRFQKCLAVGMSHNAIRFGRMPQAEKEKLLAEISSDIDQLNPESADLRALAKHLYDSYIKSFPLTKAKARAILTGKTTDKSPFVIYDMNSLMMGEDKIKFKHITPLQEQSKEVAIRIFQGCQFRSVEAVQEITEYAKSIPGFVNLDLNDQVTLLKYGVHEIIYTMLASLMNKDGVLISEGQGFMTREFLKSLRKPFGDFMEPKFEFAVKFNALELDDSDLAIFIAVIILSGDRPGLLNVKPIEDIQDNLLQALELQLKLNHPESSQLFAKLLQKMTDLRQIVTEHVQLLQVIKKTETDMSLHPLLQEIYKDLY
Chain of Androgen receptor (Homo sapiens) (P10275 whole entry, looked up): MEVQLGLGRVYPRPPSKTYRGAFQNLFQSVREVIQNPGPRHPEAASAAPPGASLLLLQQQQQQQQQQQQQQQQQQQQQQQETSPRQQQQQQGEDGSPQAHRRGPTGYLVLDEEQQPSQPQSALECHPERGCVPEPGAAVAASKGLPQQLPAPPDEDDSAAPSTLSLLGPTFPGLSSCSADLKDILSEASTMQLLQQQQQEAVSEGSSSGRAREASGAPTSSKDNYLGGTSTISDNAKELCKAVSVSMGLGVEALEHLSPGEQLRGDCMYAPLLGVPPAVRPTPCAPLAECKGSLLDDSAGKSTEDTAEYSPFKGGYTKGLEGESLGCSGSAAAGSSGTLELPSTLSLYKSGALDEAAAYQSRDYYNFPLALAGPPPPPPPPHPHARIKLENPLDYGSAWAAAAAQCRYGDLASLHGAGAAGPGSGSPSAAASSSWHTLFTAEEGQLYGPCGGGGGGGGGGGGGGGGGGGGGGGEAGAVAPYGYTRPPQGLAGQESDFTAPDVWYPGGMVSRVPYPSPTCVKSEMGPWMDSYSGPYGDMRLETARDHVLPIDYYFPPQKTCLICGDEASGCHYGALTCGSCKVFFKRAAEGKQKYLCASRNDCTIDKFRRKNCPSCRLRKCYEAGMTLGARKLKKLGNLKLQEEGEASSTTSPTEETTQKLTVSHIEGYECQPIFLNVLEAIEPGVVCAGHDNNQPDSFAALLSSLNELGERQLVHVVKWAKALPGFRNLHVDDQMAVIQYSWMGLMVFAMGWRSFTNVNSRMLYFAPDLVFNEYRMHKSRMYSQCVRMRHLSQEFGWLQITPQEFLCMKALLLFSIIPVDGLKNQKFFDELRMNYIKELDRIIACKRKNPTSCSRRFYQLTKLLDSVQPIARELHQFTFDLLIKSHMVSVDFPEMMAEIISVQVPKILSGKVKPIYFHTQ
Chain of Thyroid hormone receptor beta (Homo sapiens) (P10828 whole entry, looked up): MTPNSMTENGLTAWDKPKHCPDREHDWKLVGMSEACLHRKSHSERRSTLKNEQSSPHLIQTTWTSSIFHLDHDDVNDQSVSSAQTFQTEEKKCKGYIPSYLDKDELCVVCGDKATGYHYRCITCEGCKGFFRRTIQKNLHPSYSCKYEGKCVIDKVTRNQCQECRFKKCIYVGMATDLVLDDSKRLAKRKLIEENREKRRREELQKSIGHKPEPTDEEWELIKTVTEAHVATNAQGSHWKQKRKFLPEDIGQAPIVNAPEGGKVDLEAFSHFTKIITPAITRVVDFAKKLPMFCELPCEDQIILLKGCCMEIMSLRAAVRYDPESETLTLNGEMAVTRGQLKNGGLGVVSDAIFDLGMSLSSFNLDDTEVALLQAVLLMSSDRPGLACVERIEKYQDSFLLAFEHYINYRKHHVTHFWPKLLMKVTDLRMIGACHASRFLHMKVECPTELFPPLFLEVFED
Chain of Bile acid receptor (Homo sapiens) (Q96RI1 whole entry, looked up): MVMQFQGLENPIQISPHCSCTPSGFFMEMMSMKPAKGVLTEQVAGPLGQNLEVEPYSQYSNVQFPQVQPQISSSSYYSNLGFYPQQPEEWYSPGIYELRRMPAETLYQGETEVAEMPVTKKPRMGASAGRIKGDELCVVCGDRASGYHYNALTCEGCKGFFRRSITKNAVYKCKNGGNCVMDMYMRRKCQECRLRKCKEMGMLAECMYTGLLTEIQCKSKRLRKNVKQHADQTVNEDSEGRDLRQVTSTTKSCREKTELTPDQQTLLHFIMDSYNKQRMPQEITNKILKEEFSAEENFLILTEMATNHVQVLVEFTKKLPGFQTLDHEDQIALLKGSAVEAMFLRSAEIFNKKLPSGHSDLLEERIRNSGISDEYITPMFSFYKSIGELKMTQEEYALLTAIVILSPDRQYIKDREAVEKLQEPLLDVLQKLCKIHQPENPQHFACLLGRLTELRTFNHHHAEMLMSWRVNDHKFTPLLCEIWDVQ

CCCCCCCCCCCC(=O)OC
Potency [1]: 20 µM (active)

CCCCCCC(O)CCCCCCCCCCC(=O)O (stereo not given)
Potency [1]: inactive | Potency [2]: inactive | Potency [3]: inactive | activity change % (negative = inhibition) [4]: -5.14%

Oc1ccc(C(c2ccc(O)cc2)C(Cl)(Cl)Cl)cc1
Potency [1]: inactive | activity change % (negative = inhibition) [4]: -14.4%

COC(=O)CSc1cc(N=c2sc(=O)n3n2CCCC3)c(F)cc1Cl
activation [5]: -5.93% | Potency [1]: inactive | Potency [3]: inactive

CC(C)(C)[C@H](O)[C@H](Cc1ccc(Cl)cc1)n1cncn1
Potency [1]: inactive | Potency [2]: inactive | outcome [6]: inactive | activity change % (negative = inhibition) [4]: -7.84% and -5.42% | activation [7]: 1.04% and 0.72%

CCCCCCCCCCCCO
Potency [1]: inactive | Potency [2]: inactive | outcome [6]: inactive | Potency [3]: inactive | activity change % (negative = inhibition) [4]: -1.52%

CC(C)(C)c1ccc(C(=O)O)cc1
Potency [1]: inactive | Potency [2]: inactive | outcome [6]: inactive | activity change % (negative = inhibition) [4]: 0.292%

CCCCCCOCCOCCO
Potency [1]: inactive | Potency [2]: inactive | Potency [3]: inactive | activity change % (negative = inhibition) [4]: -6.1%

CCCCCCC(C)(C)S
Potency [1]: inactive | outcome [6]: inactive | activation [7]: -2.27%

CO[Si](CCCNCCN)(OC)OC
activation [5]: 4.85% | outcome [8]: inactive | Potency [2]: inactive | outcome [6]: inactive | activity change % (negative = inhibition) [4]: 7.69%

CCOC(=O)[C@H](C)Oc1ccc(Oc2nc3ccc(Cl)cc3o2)cc1
Potency [1]: inactive | Potency [2]: inactive | Potency [3]: inactive | activity change % (negative = inhibition) [4]: -0.0371% | activation [7]: -0.102%

C=C(C)C(=O)OCC[N+](C)(C)C
activation [5]: 0.258% | outcome [8]: inactive | Potency [2]: inactive | Potency [3]: inactive | activity change % (negative = inhibition) [4]: 5.25%

CCCCCCCCCCCCCCCCN(C)C
activation [5]: 8.77% | outcome [8]: inactive | Potency [2]: inactive

CC(C)=CCC/C(C)=C\CO
activation [5]: -0.0899% | outcome [8]: inactive | Potency [2]: inactive | Potency [3]: inactive | activity change % (negative = inhibition) [4]: -2.03% | activation [7]: -1.2%

CC(C)C[C@H](NC(=O)OCC1c2ccccc2-c2ccccc21)C(=O)O
Potency [1]: inactive | Potency [2]: inactive | activity change % (negative = inhibition) [4]: -4.45% | activation [7]: 1.69%

Cc1ccc(N)c(S(=O)(=O)O)c1
Potency [1]: inactive | Potency [2]: inactive | Potency [3]: inactive | activity change % (negative = inhibition) [4]: -15.2% | activation [7]: 0.0519%

CCOCCOCCOC(C)=O
Potency [1]: inactive | outcome [6]: inactive | activity change % (negative = inhibition) [4]: 14%

O=C(O)c1cc2ccccc2cc1O
activation [5]: -7.51% | outcome [8]: inactive | Potency [3]: inactive | activity change % (negative = inhibition) [4]: -1.94% | activation [7]: 0.405%

COC(=O)CCSCCC(=O)OC
Potency [1]: inactive | Potency [2]: inactive | activation [7]: -0.163%

C1=C/CC/C=C/CC/C=C/CC/1
Potency [1]: inactive | Potency [2]: inactive | outcome [6]: inactive | Potency [3]: inactive | activity change % (negative = inhibition) [4]: 0.305%

CSC(=O)c1cccc2nnsc12
activation [5]: -3.36% | outcome [8]: inactive | Potency [2]: inactive | outcome [6]: inactive | Potency [3]: inactive

CS(C)=O
Potency [1]: inactive | Potency [2]: inactive | outcome [6]: inactive | Potency [3]: inactive | activity change % (negative = inhibition) [4]: -25.7% | activation [7]: 0.392%

O=C(O)C1(C(=O)Nc2ccc(Cl)cc2Cl)CC1
outcome [8]: inactive | Potency [3]: 44.7 µM (active) | activation [7]: -1.09%

Nc1cc(Cl)c(O)c(Cl)c1
activation [5]: -4.43% | Potency [3]: inactive | activation [7]: -1.35%

O=C1CCC(C2CCCCC2)CC1
Potency [1]: inactive | outcome [6]: inactive | activation [7]: -1.09%

CCCCCCCCCCCCCCCO
Potency [1]: inactive | Potency [2]: inactive | outcome [6]: inactive | Potency [3]: inactive | activity change % (negative = inhibition) [4]: 4.44% | activation [7]: -1.59%

COCCOCCOCCOC
Potency [1]: inactive | outcome [6]: inactive | Potency [3]: inactive | activity change % (negative = inhibition) [4]: 2.02% | activation [7]: 0.99%

C=C(C)C(=O)OCC(CC)(COC(=O)C(=C)C)COC(=O)C(=C)C
Potency [1]: inactive | Potency [2]: inactive | outcome [6]: inactive | activation [7]: 0.727%

CCCCC(CC)COC(=O)/C=C\C(=O)OCC(CC)CCCC (stereo not given)
outcome [8]: inactive | Potency [2]: inactive | activation [7]: 0.118%

CCCCCCCCCCCC[N+](C)(C)[O-]
activation [5]: -8.49% | Potency [1]: inactive | outcome [6]: inactive | Potency [3]: inactive | activity change % (negative = inhibition) [4]: -1.65% | activation [7]: 2.53%

O=C1NC(=O)C(Cc2ccc(OCCN3COc4ccccc4C3=O)cc2)S1 (stereo not given)
activation [5]: -3.44% | Potency [1]: inactive | activation [7]: 0.424%

CO[Si](CCCOCC1CO1)(OC)OC (stereo not given)
Potency [1]: inactive | Potency [2]: inactive | outcome [6]: inactive | activity change % (negative = inhibition) [4]: 7.57% | activation [7]: -2.38%

CCCCC(CC)COC(=O)c1ccc(C(=O)OCC(CC)CCCC)cc1 (stereo not given)
outcome [8]: inactive | Potency [1]: inactive | Potency [2]: inactive | outcome [6]: inactive | Potency [3]: inactive

CCOc1ccc(NC(=O)OC(C)C)cc1OCC
Potency [1]: inactive | Potency [2]: inactive | outcome [6]: inactive | Potency [3]: inactive | activity change % (negative = inhibition) [4]: -11% | activation [7]: -0.916%

NC(=O)Cc1cccc2ccccc12
Potency [1]: inactive | Potency [2]: inactive | outcome [6]: inactive

CN(C)CCOCCN(C)C
Potency [1]: inactive | Potency [2]: inactive | outcome [6]: inactive | activity change % (negative = inhibition) [4]: -4.05%
